# According to PubChem BioAssay (EPA / NIEHS):
# Where “and” joins values, the source holds several entries; their conditions need not be identical. Equal entries are not always repeated. Records with an inconclusive call do not appear. Calls of active or inactive are those of the source. Rule for the calls, unless noted: active = hit-call score of the fitted dose curve at least 0.9, where 1 is the maximum; inactive = score below 0.9.
# Tests used:
# [1] = test system: TTR (gene 7276); experiment: CCTE_GLTED_hTTR_0.125uM: CCTE's human Transthyretin (hTTR) Inhibition Assay, with 0.125uM TTR, Great Lakes Toxicology and Ecology Division (GLTED) Lab (AID 2284431);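 note: hits lower the fluorescence signal relative to DMSO baseline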
# Summary of the method: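 TTR at 0.125uM incubated 2 h with test chemical; displacement of bound ANSA read by fluorescence (ex 380, em 475). Activity is signal loss versus DMSO baseline.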
# [2] = CCTE_Padilla_ZF_Score.General: CCTE's 144 Hour Post-fertilization zebrafish Assay Score for General Malformation, Padilla Lab (AID 2284411)
# Summary of the method: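 Wild-type zebrafish embryos were plated singly at 6-8 hpf in 10% Hanks' and exposed in sealed wells at 26C until rinsed on 5 dpf. At 6 dpf two blinded assessors scored mortality, hatching and malformations by stereomicroscopy; gain-of-signal versus DMSO.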
# [3] = test system: SRY-box transcription factor 2 (SOX2) Protein Expression, Deisenroth Lab, SOX2 (gene 6657); experiment: CCTE_Deisenroth_DEVTOX-GLR_Endo_SOX2: CCTE's DevTox GLR-Endo Assay Evaluation of SRY-box transcription factor 2 (SOX2) Protein Expression, Deisenroth Lab (AID 2284412; active = hit-call score of the fitted dose curve at least 0.9, where 1 is the maximum)
# Summary of the method: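 RUES2-GLR human pluripotent cells were seeded 24 h, then differentiated 48 h with two chemical exposures 24 h apart. Cells were fixed, nuclei stained and imaged by high-content microscopy. Endpoint is %SOX2+ cells over cell count, minus 0.2% DMSO control; 10-point series 1 nM–200 uM.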
# [4] = test system: SRY-box transcription factor 17 (SOX17) Protein Expression, Deisenroth Lab, SOX17 (gene 64321); experiment: CCTE_Deisenroth_DEVTOX-GLR_Endo_SOX17: CCTE's DevTox GLR-Endo Assay Evaluation of SRY-box transcription factor 17 (SOX17) Protein Expression, Deisenroth Lab (AID 2284413)
# Summary of the method: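 Seed RUES2-GLR cells 24 h; start endoderm differentiation; dose at 0 and 24 h (1 nM - 200 uM, 10 points); fix at 48 h, stain nuclei, image 5 fields/well; compute SOX17+/total cells vs 0.2% DMSO.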
# [5] = test system: Brachyury (BRA) Protein Expression, TBXT (gene 6862); experiment: CCTE_Deisenroth_DEVTOX-GLR_Endo_BRA: CCTE's DevTox GLR-Endo Assay Evaluation of Brachyury (BRA) Protein Expression, Deisenroth Lab (AID 2284417)
# Summary of the method: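 Percent BRA+ (mesoderm) RUES2-GLR cells after 48 h differentiation with two exposures, 1 nM - 200 uM; 0.2% DMSO control subtracted.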
# [6] = CCTE_Deisenroth_DEVTOX-GLR_Endo_CellCount: Viability Assessment in CCTE's DevTox GLR-Endo Assay, Deisenroth Lab (AID 2284420)
# Summary of the method: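 Percent change in nuclear-stain cell counts versus 0.2% DMSO, from high-content imaging over 5 fields per well. Over a 48 h endoderm differentiation, RUES2-GLR cells received two doses 24 h apart across a 1 nM–200 uM series, with n=4.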
# [7] = test system: SRY-box transcription factor 17 (SOX17) Protein Expression, Deisenroth Lab, SOX17 (gene 64321); experiment: CCTE_Deisenroth_DEVTOX-GLR_Pluri_SOX17: CCTE's DevTox GLR-Pluri Assay Evaluation of SRY-box transcription factor 17 (SOX17) Protein Expression, Deisenroth Lab (AID 2284427; active = hit-call score of the fitted dose curve at least 0.9, where 1 is the maximum)
# Summary of the method: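 The endpoint is SOX17+ cells as a fraction of cell count, corrected for the 0.2% DMSO control and obtained by high-content fluorescence imaging of fixed cells. Cells were RUES2-GLR under a 48-hour endoderm differentiation, dosed twice at 24-hour intervals over 1 nM–200 uM.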
# [8] = test system: SRY-box transcription factor 2 (SOX2) Protein Expression, Deisenroth Lab, SOX2 (gene 6657); experiment: CCTE_Deisenroth_DEVTOX-GLR_Pluri_SOX2: CCTE's DevTox GLR-Pluri Assay Evaluation of SRY-box transcription factor 2 (SOX2) Protein Expression, Deisenroth Lab (AID 2284428)
# Summary of the method: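 Percent SOX2+ cells (SOX2+ count per total cells, fluorescent imaging) in RUES2-GLR human pluripotent line, expressed relative to 0.2% DMSO. Compounds dosed twice at 24 h intervals during 48 h, 1 nM - 200 uM, 10 concentrations.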
# [9] = test system: Brachyury (BRA) Protein Expression, Deisenroth Lab, TBXT (gene 6862); experiment: CCTE_Deisenroth_DEVTOX-GLR_Pluri_BRA: CCTE's DevTox GLR-Pluri Assay Evaluation of Brachyury (BRA) Protein Expression, Deisenroth Lab (AID 2284429; active = hit-call score of the fitted dose curve at least 0.9, where 1 is the maximum)
# Summary of the method: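 An inducible fluorescent BRA reporter in RUES2-GLR cells tracks mesoderm differentiation. Compounds (10 concentrations, 1 nM - 200 uM) are dosed twice within a 48-h differentiation. The endpoint subtracts the 0.2% DMSO control from percent BRA+ cells.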
# [10] = CCTE_Deisenroth_DEVTOX-GLR_Pluri_CellCount: Viability Assessment in CCTE's DevTox GLR-Pluri Assay Evaluation of Total Cell Counts, Deisenroth Lab (AID 2284430)
# Summary of the method: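 RUES2-GLR human pluripotent cells, seeded 24 h, then differentiated 48 h with two chemical exposures 24 h apart; 10-point series 1 nM - 200 uM. Fixed, nuclear-stained, imaged (5 fields/well); nuclei count as % change vs 0.2% DMSO.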
# [11] = CCTE_Padilla_ZF_Score.Position: CCTE's 144 Hour Post-fertilization zebrafish Assay Score for Position, Padilla Lab (AID 2284409)
# Summary of the method: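 Wild-type zebrafish embryos (with chorions) exposed singly from 6–8 hpf in sealed wells of Hanks' solution at 26C, rinsed at 5 dpf. At 6 dpf, blinded assessors scored abnormal water-column position by brightfield stereomicroscopy, relative to DMSO.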
# [12] = CCTE_Padilla_ZF_Score.Living: CCTE's 144 Hour Post-fertilization zebrafish Assay Score for Viability, Padilla Lab (AID 2284410);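 note: larval death at 6 dpf judged by absent heartbeat or coagulation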
# Summary of the method: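 Wild-type zebrafish embryos were exposed singly from 6–8 hpf in sealed wells of Hanks' solution at 26C, then rinsed at 5 dpf. At 6 dpf, blinded assessors scored mortality (no heartbeat or coagulation) by stereomicroscopy, fitted against DMSO.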
# [13] = CCTE_Padilla_ZF_Score.Tail: CCTE's 144 Hour Post-fertilization zebrafish Assay Score for Tail Malformation, Padilla Lab (AID 2284414)
# Summary of the method: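 Wild-type zebrafish embryos, one per well in 200 uL 10% Hanks', dosed at 6-8 hpf, sealed, and kept at 26 C on a 14:10 h light cycle. Chemical was rinsed out at 5 dpf. Blinded brightfield scoring of tail defects followed at 6 dpf.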
# [14] = CCTE_Padilla_ZF_Score.Blood_pooling: CCTE's 144 Hour Post-fertilization zebrafish Assay Score for Blood Pooling, Padilla Lab (AID 2284415)
# Summary of the method: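 Wild-type outbred zebrafish embryos, one per well in 10% Hanks', exposed from 6–8 hpf in sealed plates at 26C on 14:10 h light:dark, rinsed at 5 dpf. Blinded stereomicroscope scoring of blood pooling at 6 dpf; gain-of-signal versus DMSO.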
# [15] = CCTE_Padilla_ZF_Score.Any: CCTE's 144 Hour Post-fertilization zebrafish Assay Score for Any Mortality or Malformation, Padilla Lab (AID 2284416)
# Summary of the method: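 Wild-type zebrafish embryos with chorions, one per well in 10% Hanks' from 6–8 hpf, dosed in sealed plates at 26 C, 14:10 h light:dark; rinsed at 5 dpf; blinded scoring at 6 dpf for death or malformation, versus DMSO.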
smiles,measurement,setting,value
O=C(O)c1ccccc1C(c1ccc(O)cc1)c1ccc(O)cc1,AC50,[1],3040 nM (active)
CCCCCCCCCCCCCC[N+](C)(C)C,outcome,[2],inactive
CCCOC(=O)c1ccc(O)cc1,AC50,[1],5010 nM (active)
ClC1=C(Cl)C(Cl)(Cl)C(Cl)=C1Cl,AC50,[1],7090 nM (active)
C[C@@H]1C[C@H]2[C@@H]3CCC4=CC(=O)C=C[C@]4(C)[C@@]3(F)[C@@H](O)C[C@]2(C)[C@@]1(O)C(=O)COP(=O)(O)O,outcome,[3],inactive
same,outcome,[4],inactive
same,outcome,[5],inactive
same,outcome,[6],inactive
same,outcome,[7],inactive
same,outcome,[8],inactive
same,outcome,[9],inactive
same,outcome,[10],inactive
O=[N+]([O-])c1ccc(O)cc1,AC50,[1],6.47 µM (active) and 8.54 µM (active)
OCCC(F)(F)C(F)(F)C(F)(F)C(F)(F)C(F)(F)C(F)(F)F,outcome,[11],inactive
same,outcome,[12],inactive
same,AC50,[2],2.19 µM (active)
same,outcome,[13],inactive
same,outcome,[14],inactive
same,AC50,[15],28.6 µM (active)
O=C(O)Cc1cc(I)c(Oc2cc(I)c(O)c(I)c2)c(I)c1,AC50,[1],10.4 nM (active)
CCc1ccc(CCOc2ccc(CC3SC(=O)NC3=O)cc2)nc1 (stereo not drawn),AC50,[1],392 nM (active)
NC(=O)N(O)[C@@H]1C=C[C@H](Oc2cccc(Oc3ccc(F)cc3)c2)C1,AC50,[1],439 nM (active)
CC[C@H](c1ccc(O)cc1)[C@@H](CC)c1ccc(O)cc1,AC50,[1],132 nM (active)
